In PubChem BioAssay (Tox21):
Results filed as inconclusive are left out. Where a call stands in place of a potency, no number is given. The source made the active and inactive calls. Calls follow the shape of the dose curve; as a rule, active = well fitted activation curve with a large enough effect in the signal ratio in the repeat runs (not every such curve was filed as active); inconclusive = weak or mixed curves; inactive = flat fitted curve, though single readings scatter; the % refers to the signal ratio.

experiment: p53 small molecule agonists, cell-based qHTS assay (AID 1963582); details: HCT-116 p53RE-bla reporter, beta-lactamase FRET ratio, 16 h; series mostly up to 66 µM; activation: at the top concentration
Description: National Center for Advancing Translational Sciences [NCATS]
Division of Preclinical Innovation [DPI]
U.S. Environmental Protection Agency [EPA]
National Institutes of Environmental Health Sciences [NIEHS]
National Toxicology Program [NTP]
U.S. Food and Drug Administration [FDA]
p53, a tumor suppressor protein, is activated following cellular insult, including DNA damage and other cellular stresses. The activation of p53 regulates cell fate by inducing DNA repair, cell cycle arrest, apoptosis, or cellular senescence. The activation of p53, therefore, is a good indicator of DNA damage and other cellular stresses. […] The activation of the reporter gene under culture conditions can be detected by fluorescence intensity. This cell line was used to screen the Tox21 10K compound library in a 1536-well plate format and to identify agonists that activate the p53 signaling pathway.
Tox21 Assay Protocol Summary:
The p53RE-bla cells were dispensed at 4,000 cells/5 ul/well in 1536-well black wall/clear bottom plates using a Multidrop dispenser. After the assay plates were incubated at a 37 C/5% CO2 incubator for 5 hours, 23 nL of compounds dissolved in DMSO, positive controls or DMSO only was transferred to the assay plate by a pin tool. The plates were incubated at 37 C for 16 hours. After 1 uL of LiveBLAzerTM B/G FRET substrate was added using a Flying Reagent Dispenser, the plates were incubated at room temperature for 2 hours, and fluorescence intensity was measured by an Envision plate reader.

Compound | Potency | activation
CCCCCCCCCCC(CO)CCCCCCCC (stereo not given) | inactive | –
O=C(O)CCCCCCCC(=O)O | inactive | –
C[Si](O[Si](C)(C)C)O[Si](C)(C)C | inactive | –
CC(C)(CO)CO | inactive | –
CC(=O)OCC(=O)[C@@]12N=C(C)O[C@@H]1C[C@H]1[C@@H]3CCC4=CC(=O)C=C[C@]4(C)[C@H]3[C@@H](O)C[C@@]12C | inactive | –
CCCCC(CC)COC(=O)CCCCC(=O)OCC(CC)CCCC (stereo not given) | inactive | –
COc1ccc([N+](=O)[O-])cc1N | inactive | –
COCCCN | inactive | –
CC1CCC2CC1C2(C)C (stereo not given) | inactive | –
COc1cc([C@H]2Oc3cc([C@H]4Oc5cc(O)cc(O)c5C(=O)[C@@H]4O)ccc3O[C@@H]2CO)ccc1O | – | -3.86% [at 30.3 µM] (inactive)
Nc1ccc(S(N)(=O)=O)cc1 | inactive | –
CCCCC(=O)O | inactive | –
Cc1cc(=O)n(-c2ccccc2)n1C | inactive | –
Nc1ccc(Nc2ccccc2)cc1 | – | -9.82% (inactive)
CS(=O)(=O)c1ccc([C@@H](O)[C@@H](CO)NC(=O)C(Cl)Cl)cc1 | inactive | –
C[Si]1(C)O[Si](C)(C)O[Si](C)(C)O[Si](C)(C)O1 | inactive | –
Cc1cccc2ccccc12 | inactive | –
CCC[C@H](N[C@@H](C)C(=O)N1[C@H](C(=O)O)C[C@@H]2CCCC[C@@H]21)C(=O)OCC | inactive | –
NS(=O)(=O)c1cc2c(cc1Cl)NC=NS2(=O)=O | inactive | –
OCc1ccc(Cl)cc1Cl | inactive | –

Compound | Potency | activation
O=c1c(O)c(-c2ccc(O)c(O)c2)oc2cc(O)cc(O)c12 | – | 7.5% [at 30.3 µM] (inactive)
Nc1ccc(S(=O)(=O)c2ccc(N)cc2)cc1 | inactive | –
CC(=O)c1ccccn1 | inactive | –
C=C(C)C1CC=C(C)CC1 (stereo not given) | inactive | –
N#Cc1ccccc1 | – | -0.46% (inactive)
c1ccc2cc3c(ccc4ccccc43)cc2c1 | inactive | –
c1ccc2scnc2c1 | inactive | –
CC(C)Cc1ccc(C(C)C(=O)O)cc1 (stereo not given) | inactive | –
OC(CCl)CCl | inactive | –
C[C@]12C=CC(=O)C=C1CC[C@@H]1[C@@H]2[C@@H](O)C[C@@]2(C)[C@H]1CC[C@]2(O)C(=O)CO | inactive | –
Cc1cc(=O)oc2cc(O)ccc12 | inactive | –
Cc1ccc([N+](=O)[O-])cc1N | inactive | –
O=c1ccc2ccccc2o1 | inactive | –
CC(=O)Nc1ccc(C(=O)O)cc1 | inactive | –
CC(C)OP(=O)(CP(=O)(OC(C)C)OC(C)C)OC(C)C | – | -4.54% (inactive)
CCCCC(CC)COC(=O)CS (stereo not given) | inactive | –
C=C(C)CC(C)(C)C | inactive | –
CC(COc1ccccc1)N(CCCl)Cc1ccccc1 (stereo not given) | – | 0.567% [at 30.3 µM] (inactive)
CNC[C@H](O)c1cccc(O)c1 | inactive | –
COCCOCCOC | inactive | –
